Lassa entry inh = qHTS for Inhibitors of binding or entry into cells for Lassa Virus | Lassa virus pseudotype entry inhibition, cell reporter | Potency, µM (top dose mostly 37.9 µM), actives largely listed as inhibitors | 300,000 compounds, 1.2% hits | AID 540256, 2011; calls by dose curve; tested in HEK293 cells; also: nearly all actives have a fitted effect of over 50% in size
HCMV inh = qHTS Assay for inhibitors of the human cytomegalovirus (HCMV); 410,000 compounds, 4.5% hits; AID 1259415, 2018; HFF cells, HCMV-luciferase reporter, 72 h; active compounds read low; activity change, negative = inhibition, % at 57.5 µM; in the data active = activity change below about -60%; inconclusive = no clear call, values can overlap the other calls; inactive = above about -39%
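Human foreskin fibroblasts infected with luciferase-reporter HCMV at MOI 1 PFU/cell, compounds at two doses. Luciferase measured 72 h post infection; normalized to buffer-only basal and Salinomycin (10uM) controls.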
HCV inh = qHTS Assay for Inhibitors of Hepatitis C Virus (HCV); Huh7.5.1 HCVcc-Cre infection, luciferase reporter, 44 h; Potency, µM (titrated, usually from 41.8 µM), actives largely listed as inhibitors; 340,000 compounds, 3.4% hits; active = well fitted inhibition curve with a large enough effect; inconclusive = small, poorly fitted or top-dose-only effect, or another doubt; inactive = no such curve, though single readings can be large or run the other way
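Infectious HCVcc-Cre (~0.5 moi) was added to cells just after compound, with cells seeded 4 h earlier at 1,000 per well. Luciferase activity after 44 h culture reported infection; substrate was incubated 15 min at room temperature before reading.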
FMDV inh = High Throughput Screening for Foot and Mouth Disease Virus Antivirals; FMDV antiviral cell-based qHTS; Potency, µM (highest dose often 57.9 µM), most hits filed as inhibitors; 410,000 compounds, 1.2% hits; AID 1159524, 2015; calls by dose curve; tested in HEK293T cells; also: read-out not given here; nearly all actives have a fitted effect of over 45% in size
MARV entry inh = qHTS for inhibitors of binding or entry into cells for Marburg Virus; Marburg virus pseudotyped entry inhibition, cell reporter; Potency, µM (highest dose often 37.8 µM), hits mostly inhibitors; 300,000 compounds, 1.8% hits; calls by dose curve; tested in HEK293 cells
Numbers stand for hits; . = inactive; ? = inconclusive; / = no result given; + = active, no number; ! = a repeat was not active. Shown are actives, neighbours in structure and some others; about 7.9% of the full set was active somewhere.

SMILES | Lassa entry inh | HCMV inh | HCV inh | FMDV inh | MARV entry inh
ClC(=C\c1ccccc1)/C=N/N1CCN(c2ccccn2)CC1 | . | -70 | . | . | .
O=C(Nc1cc2c3c(c1)CC(=O)N3CCC2)c1ccc(F)cc1 | . | . | . | . | .
CCSc1nnc(NC(=O)NC(C)(C(F)(F)F)C(F)(F)F)s1 | ? | -67.2 | . | . | ?
CCCN1C(=O)/C(=C/c2ccc(C)s2)SC1=Nc1ccc(OC)cc1 | ? | . | . | . | .
CC[C@H](C(=O)OCCN(CC)CC)c1ccccc1 | / | / | / | / | .
Cc1cccc(N2CCN(C(=O)c3ccc4c(c3)c(C)c(C)n4C)CC2C)c1 (stereo unspecified) | . | +! | ? | . | /
CCOc1ccc(C(=O)OCCN(CC)CC)cc1 | . | . | . | . | .
O=C(NCc1ccco1)c1ccc2c(=O)n(Cc3ccco3)c(SCC(=O)N3CCCC3)nc2c1 | . | . | 12.6µM | . | ?
CCc1ccc(S(=O)(=O)N(C(=O)Oc2ccccc2)c2ccc3oc(C)c(C(=O)OC)c3c2)cc1 | ? | -71 | / | . | /
O=S1(=O)CC(N2CC=CC2)CN1CCc1ccccc1 (stereo unspecified) | . | / | / | / | /
COc1cc2c(cc1O)-c1ccccc1CN(C)C2 | / | / | / | . | /
Cc1cccc(NC(=O)CSc2nnc3scc(-c4ccccc4)n23)c1 | . | . | / | . | .
O=C(COc1ccccc1-c1ccccc1)N/N=C/c1cccnc1 | / | ? | ? | . | /
Cc1ccc(/C=C/C(=O)OC(C)C(=O)Nc2ncc(Cl)cc2Cl)o1 (stereo unspecified) | . | -98 | . | . | .
CCOC(=O)c1c(CSC(=N)N)n(-c2ccc(Br)cc2)c2cc(Br)c(OC(C)=O)cc12 | ? | . | ? | . | 13µM
CC(=O)N1CCCc2cc(S(=O)(=O)N3CCC(C(=O)NCc4ccccc4Cl)CC3)ccc21 | . | . | / | . | /
Cc1ccc(NC(=O)C2COc3ccccc3O2)cc1S(=O)(=O)N1CCCCC1 (stereo unspecified) | / | ? | 11.2µM | ? | /
O=S(=O)(NCC1CN(S(=O)(=O)c2c(F)cccc2F)C1)c1ccc2c(c1)OCCO2 | / | -62 | / | . | /
COc1ccc(Cl)cc1-n1c(/C=C/c2cccc3ccccc23)nc2ccccc2c1=O | . | . | / | . | /
CN(C)CC(C(=O)c1ccccc1)c1ccccc1 (stereo unspecified) | 8.9µM | ? | ? | 18µM | 6.3µM
Cn1ncc2c(Nc3ccccc3Cl)nc(Nc3ccccc3Cl)nc21 | . | . | 6.31µM | . | ?
COc1cc(/C=C/C(=O)/C=C(O)/C=C/c2ccc(O)c(OC)c2)ccc1O | / | -67.4 | ? | ? | /
CCCCCOC(=O)CSc1nc2sc3c(c2c(=O)n1Cc1ccccc1)CC(C)(CC)OC3 (stereo unspecified) | . | . | / | . | /
Cc1ccc(OCc2nc3ccccc3n2CC(C)C)cc1 | . | . | / | . | .
CCCN(CCC)S(=O)(=O)c1ccc(C(=O)N2CCC(=O)c3ccccc32)cc1 | ? | -60 | . | . | .
SMILES | Lassa entry inh | HCMV inh | HCV inh | FMDV inh | MARV entry inh
CN(CC1COCCO1)C(=O)c1cnn(-c2nccc(-c3ccccc3C(F)(F)F)n2)c1C1CC1 (stereo unspecified) | / | / | / | . | /
COc1ccc(CCNC(=O)c2cc(=O)c3cc(C)ccc3o2)cc1OC | / | ? | 22µM | ? | /
COc1ccc(OC)c(-c2nnc3n2N=C(c2ccc(OC)c(OCC4CC4)c2)CS3)c1 | / | / | / | 31.6µM | /
Cc1ccc(NC(c2cccc(Cl)c2)c2nnc(-c3ccccc3)o2)cc1F (stereo unspecified) | . | . | / | . | ?
CCc1ccc(-n2nc(CO)c(C(=O)NCc3cccs3)n2)cc1 | ? | . | / | . | ?
CCN(CC)CCCN1C(=O)C(O)=C(C(=O)c2ccc(C)o2)[C@@H]1c1ccc(C)o1 | / | / | / | / | .
CCOc1ccccc1CNC(=O)CN(c1ccc(C)cc1)S(=O)(=O)N(C)C | . | . | / | . | /
COc1ccc(CCC(=O)Nc2cc3c4c(c2)CC(=O)N4CCC3)cc1 | . | . | ? | . | .
Cc1cc(C(C)(C)C)cc(C)c1CCNC(=O)c1c(C)noc1C | ? | ? | 11.2µM | ? | ?
Cc1cnc(NC(=O)Nc2ccc(Cl)cc2)s1 | / | -104 | ? | . | /
CN1CCc2c(OCC(=O)N3N=C(c4cccs4)CC3c3ccc(F)cc3)cccc2C1=O (stereo unspecified) | . | -89 | . | ? | ?
Fc1ccccc1-c1nnc2n1N=C(c1ccc(OC(F)F)c(OCC3CC3)c1)CS2 | / | . | / | . | /
CCc1ccc(C(=O)c2cn(CC(=O)Nc3ccc(F)c(F)c3)c3cc(OC)c(OC)cc3c2=O)cc1 | . | -67 | / | ? | .
Cc1cc(C(C)(C)CC(C)(C)C)ccc1OCCOCC[N+](C)(C)Cc1ccccc1 | / | -94 | 2.8µM | ? | /
OC1CCCC1NCc1ccnc2cc(Cl)ccc12 (stereo unspecified) | . | . | . | . | ?
Oc1ccccc1O | ? | . | ? | . | 2.51µM!
COc1ccc(OC)c(CCNc2nc3cnc(-c4ccccc4Oc4ccccc4)cc3n2C)c1 | / | . | / | / | /
COc1ccccc1C=CC1=CC2(C)CC1(C)C(c1ccccc1OC)CC2=O (stereo unspecified) | / | / | / | / | .
Cc1ccc(C)c(Nc2ncnc(N)c2[N+](=O)[O-])c1 | . | . | . | . | .
COc1cc(CNC(=O)c2cnc3c(-c4cccc(C)c4)c(C)nn3c2C)cc(OC)c1OC | . | . | / | . | /
O=C(NCc1ccco1)c1ccc(Cl)c(S(=O)(=O)N2CCc3ccccc32)c1 | ? | -82 | ? | ? | ?
Cc1ccc(-n2ncc3c(=O)n(-c4ccc(C)c(C)c4)c(C)nc32)cc1 | . | ? | . | ? | ?
CN(C(=O)c1ccc(-c2nn(C)c(=O)c3ccccc23)cc1)C1CCCCC1 | ? | . | ? | 22µM | ?
O=[N+]([O-])c1ccccc1S(=O)(=O)c1ccccc1[N+](=O)[O-] | / | . | . | . | /
COc1ccc(-c2cc(C(F)F)n3ncc(C(=O)N4CCc5ccccc5C4)c3n2)cc1 | ? | . | ? | ? | ?
SMILES | Lassa entry inh | HCMV inh | HCV inh | FMDV inh | MARV entry inh
Cc1ccc(S(=O)(=O)N2CCC(=O)N(C(COCc3cccc(C)c3)Cc3ccccc3)CC2)cc1 (stereo unspecified) | 14.6µM | . | ? | . | ?
Cc1nc2ccccc2nc1CN1CCOc2ccc(C(C)(O)COc3ccccc3)cc2C1 (stereo unspecified) | / | / | / | . | /
O=C(Cn1ncc2c3ccccc3n(Cc3ccc(F)cc3)c2c1=O)NCc1ccccn1 | . | . | / | . | .
COC(=O)c1ccc(C2c3c(oc4ccc(C)cc4c3=O)C(=O)N2Cc2ccc3c(c2)OCO3)cc1 (stereo unspecified) | . | -109 | / | . | .
Cc1cc(C)cc(NC(=O)c2ncn(-c3ccccc3)n2)c1 | . | . | / | . | .
CCCS(=O)(=O)NCc1c(C)ncc2c1CCN(C(=O)/C=C/c1ccc(F)cc1F)C2 | / | / | / | . | /
Cc1ccc(NC(=O)c2ccc(Cl)c(S(=O)(=O)N3CCc4ccccc43)c2)nc1 | ? | -79 | ? | . | ?
Cc1ccc(NC(=O)Cn2cc(C(F)(F)F)cc(Cl)c2=O)cc1S(=O)(=O)N1CCCCC1 | ? | . | ? | . | ?
C[C@]12c3[nH]c4cc(-c5ccco5)ccc4c3CCN1C(=O)[C@@H](CC(=O)NCC13CC4CC(CC(C4)C1)C3)C[C@@H]2C(=O)N1CCOCC1 | / | . | 25µM | ? | /
COc1ccc(NC(=O)Cn2c(=O)oc3cc(S(=O)(=O)NC4CCCC4)ccc32)cc1OC | . | + | / | . | /
O=C(NCc1nnc2n1CCN(C(=O)c1cccc(Cl)c1)CC2)C1CC1 | / | / | / | . | /
CCN(CC)c1ccc(S(=O)(=O)N2CCOCC2)cc1NC(=O)CN1CCc2ccccc2C1 | ? | -70 | ? | ? | ?
